The supplement of paper PMC10849652
The full data set covers some 7,900 targets. This sample favours those with a hit. About 0.6% of all pairs of compound and target were hits.

Compound: COC(=O)N[C@@H](C)CNc1nccc(-c2cn(C(C)C)nc2-c2cc(Cl)cc(NS(C)(=O)=O)c2F)n1 [encorafenib]
Assay: log2 fold change, soluble protein after heating vs DMSO (PISA); higher = thermal stabilisation; K562 cells, 10 uM, 30 min; active = over 0.2 and 3.5 SD of the protein, either way, in both replicates (recomputed)
Procedure, shortened: (§1)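 Quantification of soluble protein used TMTpro 16plex LC-MS/MS, with channel sums equalised. Samples were the supernatant after 21,000xg for 90 min of pooled aliquots from K562 cells (2×10^6 cells/mL) treated with 10 μM compound for 30 min, heated for 3 min over 48°C-58°C, and extracted in PBS with 0.5% NP-40 at 4°C. Values, from duplicates, describe thermal stability against control samples on a log2 fold-change scale.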

UniProt Q8NCF5, sequence (Q8NCF5 whole entry, looked up): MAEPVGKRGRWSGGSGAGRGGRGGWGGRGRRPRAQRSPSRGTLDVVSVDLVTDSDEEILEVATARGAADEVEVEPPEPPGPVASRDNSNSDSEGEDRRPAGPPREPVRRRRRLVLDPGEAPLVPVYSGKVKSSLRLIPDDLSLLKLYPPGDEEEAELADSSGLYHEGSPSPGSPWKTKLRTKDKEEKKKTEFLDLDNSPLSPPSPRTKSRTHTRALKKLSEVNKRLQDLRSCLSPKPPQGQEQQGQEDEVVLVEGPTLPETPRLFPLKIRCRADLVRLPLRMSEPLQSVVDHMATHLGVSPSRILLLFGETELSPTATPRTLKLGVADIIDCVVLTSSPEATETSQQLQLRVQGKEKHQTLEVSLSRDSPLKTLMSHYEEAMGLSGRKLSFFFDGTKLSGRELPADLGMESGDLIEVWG
UniProt Q92692, sequence (Q92692 whole entry, looked up): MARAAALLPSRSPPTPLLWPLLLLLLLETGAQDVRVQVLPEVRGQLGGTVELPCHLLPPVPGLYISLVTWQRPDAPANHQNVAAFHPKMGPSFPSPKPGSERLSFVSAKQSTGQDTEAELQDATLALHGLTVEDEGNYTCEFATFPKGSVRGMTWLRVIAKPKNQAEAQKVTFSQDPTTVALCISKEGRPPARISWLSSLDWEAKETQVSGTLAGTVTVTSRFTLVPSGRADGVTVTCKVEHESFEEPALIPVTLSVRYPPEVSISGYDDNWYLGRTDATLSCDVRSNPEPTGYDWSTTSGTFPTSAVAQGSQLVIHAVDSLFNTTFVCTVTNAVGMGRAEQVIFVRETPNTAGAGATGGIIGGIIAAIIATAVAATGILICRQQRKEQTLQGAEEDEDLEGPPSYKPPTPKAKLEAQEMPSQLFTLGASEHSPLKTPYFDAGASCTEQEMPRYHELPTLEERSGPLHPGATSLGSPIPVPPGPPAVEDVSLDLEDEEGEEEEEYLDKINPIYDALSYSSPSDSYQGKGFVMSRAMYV
UniProt P46934, sequence (P46934 whole entry, looked up): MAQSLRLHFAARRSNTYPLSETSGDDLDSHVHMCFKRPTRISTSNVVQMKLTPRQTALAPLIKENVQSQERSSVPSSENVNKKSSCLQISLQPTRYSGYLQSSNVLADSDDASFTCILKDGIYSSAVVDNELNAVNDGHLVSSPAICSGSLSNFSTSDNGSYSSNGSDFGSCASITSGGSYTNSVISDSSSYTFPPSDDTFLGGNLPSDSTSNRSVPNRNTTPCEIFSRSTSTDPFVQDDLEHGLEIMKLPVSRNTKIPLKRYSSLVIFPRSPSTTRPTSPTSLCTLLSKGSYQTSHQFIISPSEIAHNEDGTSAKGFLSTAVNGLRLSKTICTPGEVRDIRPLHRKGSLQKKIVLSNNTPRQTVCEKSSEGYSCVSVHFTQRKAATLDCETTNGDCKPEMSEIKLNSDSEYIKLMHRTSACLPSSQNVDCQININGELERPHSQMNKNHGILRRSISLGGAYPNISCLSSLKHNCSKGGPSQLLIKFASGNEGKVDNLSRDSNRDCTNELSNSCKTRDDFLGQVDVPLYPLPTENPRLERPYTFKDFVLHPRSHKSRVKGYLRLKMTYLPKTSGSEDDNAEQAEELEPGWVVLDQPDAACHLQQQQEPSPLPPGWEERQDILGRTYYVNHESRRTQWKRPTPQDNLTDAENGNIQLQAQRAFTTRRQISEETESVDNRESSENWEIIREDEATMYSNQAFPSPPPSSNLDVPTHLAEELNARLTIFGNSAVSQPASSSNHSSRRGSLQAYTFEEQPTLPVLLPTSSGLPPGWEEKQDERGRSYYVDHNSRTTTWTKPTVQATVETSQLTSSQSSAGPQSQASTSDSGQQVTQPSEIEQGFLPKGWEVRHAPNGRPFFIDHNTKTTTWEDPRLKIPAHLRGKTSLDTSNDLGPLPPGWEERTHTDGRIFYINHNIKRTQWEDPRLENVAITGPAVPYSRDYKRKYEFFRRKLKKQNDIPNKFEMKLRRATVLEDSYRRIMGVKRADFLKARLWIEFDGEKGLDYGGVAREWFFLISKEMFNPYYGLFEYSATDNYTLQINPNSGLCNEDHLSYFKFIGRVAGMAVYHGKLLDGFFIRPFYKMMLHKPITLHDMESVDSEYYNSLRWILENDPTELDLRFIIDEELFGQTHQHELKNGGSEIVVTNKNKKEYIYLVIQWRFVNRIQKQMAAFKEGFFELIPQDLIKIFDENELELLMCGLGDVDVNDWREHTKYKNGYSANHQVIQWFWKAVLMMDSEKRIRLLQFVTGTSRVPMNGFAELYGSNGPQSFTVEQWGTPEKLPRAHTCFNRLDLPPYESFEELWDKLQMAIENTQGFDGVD
UniProt P46087, sequence (P46087 whole entry, looked up): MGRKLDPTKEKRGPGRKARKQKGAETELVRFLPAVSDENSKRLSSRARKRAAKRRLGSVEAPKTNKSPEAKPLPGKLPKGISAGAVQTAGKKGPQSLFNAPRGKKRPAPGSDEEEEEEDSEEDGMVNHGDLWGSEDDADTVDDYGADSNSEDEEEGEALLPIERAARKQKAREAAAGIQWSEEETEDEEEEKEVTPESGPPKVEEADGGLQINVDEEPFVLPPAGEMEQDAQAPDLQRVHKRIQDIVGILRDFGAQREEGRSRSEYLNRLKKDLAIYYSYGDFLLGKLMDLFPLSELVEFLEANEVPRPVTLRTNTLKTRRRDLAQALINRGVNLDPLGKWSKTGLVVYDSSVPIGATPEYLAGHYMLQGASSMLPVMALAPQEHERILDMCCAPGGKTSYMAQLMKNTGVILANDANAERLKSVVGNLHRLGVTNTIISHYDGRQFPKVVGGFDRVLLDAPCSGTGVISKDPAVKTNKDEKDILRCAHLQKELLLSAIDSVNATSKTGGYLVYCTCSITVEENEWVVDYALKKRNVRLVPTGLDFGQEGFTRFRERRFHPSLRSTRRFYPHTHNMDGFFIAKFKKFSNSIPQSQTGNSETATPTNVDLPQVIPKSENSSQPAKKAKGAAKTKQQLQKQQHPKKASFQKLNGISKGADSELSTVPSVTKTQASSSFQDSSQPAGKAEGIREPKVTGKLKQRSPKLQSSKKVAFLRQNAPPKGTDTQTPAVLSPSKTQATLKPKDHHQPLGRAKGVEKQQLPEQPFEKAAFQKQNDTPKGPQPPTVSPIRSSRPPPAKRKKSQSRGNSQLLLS
UniProt P68402, sequence (P68402 whole entry, looked up): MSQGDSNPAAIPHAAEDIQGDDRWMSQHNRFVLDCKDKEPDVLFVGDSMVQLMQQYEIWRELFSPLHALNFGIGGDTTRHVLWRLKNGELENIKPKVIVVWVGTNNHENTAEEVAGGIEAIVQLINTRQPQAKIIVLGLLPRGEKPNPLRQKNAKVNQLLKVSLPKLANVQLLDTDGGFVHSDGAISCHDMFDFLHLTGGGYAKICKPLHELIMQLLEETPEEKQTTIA
UniProt Q9Y314, sequence (Q9Y314 whole entry, looked up): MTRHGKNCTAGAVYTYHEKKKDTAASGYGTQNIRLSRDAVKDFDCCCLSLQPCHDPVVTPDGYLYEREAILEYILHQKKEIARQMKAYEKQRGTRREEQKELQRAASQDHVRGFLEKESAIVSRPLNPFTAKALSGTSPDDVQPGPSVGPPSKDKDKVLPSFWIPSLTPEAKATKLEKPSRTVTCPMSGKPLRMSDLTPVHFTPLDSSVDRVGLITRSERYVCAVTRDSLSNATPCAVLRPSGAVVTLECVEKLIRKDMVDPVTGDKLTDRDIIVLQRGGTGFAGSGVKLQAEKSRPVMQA
UniProt Q9BUK6, sequence (Q9BUK6 whole entry, looked up): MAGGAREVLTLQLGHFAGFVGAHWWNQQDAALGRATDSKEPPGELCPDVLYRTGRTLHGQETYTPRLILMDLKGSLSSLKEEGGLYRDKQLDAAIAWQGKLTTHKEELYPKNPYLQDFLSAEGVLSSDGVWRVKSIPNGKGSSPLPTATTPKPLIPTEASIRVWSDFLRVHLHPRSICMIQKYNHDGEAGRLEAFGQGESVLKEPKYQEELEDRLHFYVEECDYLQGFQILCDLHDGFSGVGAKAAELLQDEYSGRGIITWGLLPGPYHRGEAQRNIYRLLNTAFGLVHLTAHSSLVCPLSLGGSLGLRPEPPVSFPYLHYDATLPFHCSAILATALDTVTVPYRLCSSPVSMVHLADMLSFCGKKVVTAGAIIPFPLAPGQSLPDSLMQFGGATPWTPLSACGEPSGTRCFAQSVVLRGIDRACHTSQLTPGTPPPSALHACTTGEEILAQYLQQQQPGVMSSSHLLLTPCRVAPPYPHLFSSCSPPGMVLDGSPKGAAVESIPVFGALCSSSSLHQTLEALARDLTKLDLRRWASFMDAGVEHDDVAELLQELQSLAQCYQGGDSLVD
UniProt Q99747, sequence (Q99747 whole entry, looked up): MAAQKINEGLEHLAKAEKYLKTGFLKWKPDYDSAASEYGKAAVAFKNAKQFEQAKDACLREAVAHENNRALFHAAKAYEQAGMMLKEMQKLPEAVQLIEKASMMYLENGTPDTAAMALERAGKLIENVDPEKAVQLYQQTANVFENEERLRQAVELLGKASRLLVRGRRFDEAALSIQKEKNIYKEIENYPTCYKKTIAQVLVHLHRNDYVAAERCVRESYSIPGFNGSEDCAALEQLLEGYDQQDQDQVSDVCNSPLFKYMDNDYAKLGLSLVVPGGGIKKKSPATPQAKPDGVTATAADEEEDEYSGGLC
UniProt Q13952, sequence (Q13952 whole entry, looked up): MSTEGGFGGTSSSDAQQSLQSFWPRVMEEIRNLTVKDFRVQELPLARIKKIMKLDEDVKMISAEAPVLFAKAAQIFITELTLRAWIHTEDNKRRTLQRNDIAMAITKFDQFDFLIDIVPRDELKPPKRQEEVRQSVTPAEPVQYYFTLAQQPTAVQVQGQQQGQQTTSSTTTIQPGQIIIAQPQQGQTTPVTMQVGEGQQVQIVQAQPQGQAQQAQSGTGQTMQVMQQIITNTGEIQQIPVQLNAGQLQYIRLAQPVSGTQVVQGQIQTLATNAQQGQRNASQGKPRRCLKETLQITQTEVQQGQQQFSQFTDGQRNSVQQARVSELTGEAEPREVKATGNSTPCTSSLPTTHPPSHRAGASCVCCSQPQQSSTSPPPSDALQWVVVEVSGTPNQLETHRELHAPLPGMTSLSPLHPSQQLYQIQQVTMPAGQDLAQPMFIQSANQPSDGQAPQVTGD

log2 fold change, inactive:
NUDCD2 (UniProt Q8WVJ2) 0.048
NA, A0A096LPI6 -0.009
NAP1L1 (UniProt P55209) 0.048
NCL (UniProt P19338) 0.257
NUP107 (UniProt P57740) 0.111
MRPL46 (UniProt Q9H2W6) 0.045
MRPS22 (UniProt P82650) 0.064
MSTO1 (UniProt Q9BUK6) 0.04
NOL11 (UniProt Q9H8H0) -0.012
NFYC (UniProt Q13952) 0.005
MTMR14 (UniProt Q8NCE2) -0.026
NISCH (UniProt Q9Y2I1) 0.093
NAPG (UniProt Q99747) 0.052
NDUFA4 (UniProt O00483) -0.04
NUMB (UniProt P49757) 0.081
MRPS18B (UniProt Q9Y676) 0.034
NUP85 (UniProt Q9BW27) 0.025
MTHFD1 (UniProt P11586) 0.04
NOSIP (UniProt Q9Y314) 0.181
NECTIN2 (UniProt Q92692) -0.024
NUP205 (UniProt Q92621) 0.096
NFATC2IP (UniProt Q8NCF5) 0.075
NRF1 isoform 4 (UniProt Q16656) 0.036
MRPS12 (UniProt O15235) 0.105
MON1B (UniProt Q7L1V2) 0.037
NEMP1 (UniProt O14524) -0.039
NDUFAF6 (UniProt Q330K2) 0.081
NFATC3 (UniProt Q12968) -0.166
MRPS15 (UniProt P82914) 0.039
NUP160 (UniProt Q12769) 0.038
NEU1 (UniProt Q99519) -0.012
OGFR (UniProt Q9NZT2) 0.031
NBN (UniProt O60934) 0.003
MYH10 isoform 3 (UniProt P35580) 0.017
MRPS24 (UniProt Q96EL2) 0.08
NOP2 isoform 4 (UniProt P46087) 0.238
NEDD4 isoform 4 (UniProt P46934) 0.049
NOLC1 isoform 2 (UniProt Q14978) -0.007
PAFAH1B2 (UniProt P68402) -0.006

Compound: COC(=O)[C@H](CCSC)NC(=O)C1=C(C=C(C=C1)NC[C@H](CS)N)C2=CC=CC=C2
Assay: as above
Procedure, shortened: as §1

log2 fold change, inactive:
NUDCD2 (UniProt Q8WVJ2) 0
NA, A0A096LPI6 0.019
NAP1L1 (UniProt P55209) 0.023
NCL (UniProt P19338) -0.01
NUP107 (UniProt P57740) 0
MRPL46 (UniProt Q9H2W6) -0.026
MRPS22 (UniProt P82650) -0.051
MSTO1 (UniProt Q9BUK6) 0.034
NOL11 (UniProt Q9H8H0) -0.009
NFYC (UniProt Q13952) 0.005
MTMR14 (UniProt Q8NCE2) 0.038
NISCH (UniProt Q9Y2I1) -0.12
NAPG (UniProt Q99747) -0.028
NDUFA4 (UniProt O00483) 0.001
NUMB (UniProt P49757) 0
MRPS18B (UniProt Q9Y676) -0.027
NUP85 (UniProt Q9BW27) 0.003
MTHFD1 (UniProt P11586) -0.036
NOSIP (UniProt Q9Y314) -0.182
NECTIN2 (UniProt Q92692) 0.063
NUP205 (UniProt Q92621) -0.038
NFATC2IP (UniProt Q8NCF5) -0.017
NRF1 isoform 4 (UniProt Q16656) 0.015
MRPS12 (UniProt O15235) 0.048
MON1B (UniProt Q7L1V2) -0.013
NEMP1 (UniProt O14524) 0.053
NDUFAF6 (UniProt Q330K2) 0.084
NFATC3 (UniProt Q12968) -0.051
MRPS15 (UniProt P82914) -0.01
NUP160 (UniProt Q12769) 0.003
NEU1 (UniProt Q99519) -0.019
OGFR (UniProt Q9NZT2) -0.154
NBN (UniProt O60934) -0.019
MYH10 isoform 3 (UniProt P35580) -0.023
MRPS24 (UniProt Q96EL2) -0.108
NOP2 isoform 4 (UniProt P46087) -0.024
NEDD4 isoform 4 (UniProt P46934) -0.009
NOLC1 isoform 2 (UniProt Q14978) 0
PAFAH1B2 (UniProt P68402) -0.026
